# Results: PubChem BioAssay (Tox21)
# Values without a mark were called inactive. Records with an inconclusive call do not appear. A call without a number means that no potency is given here. Active and inactive are the calls of the source. Unless noted, calls follow the shape of the dose curve; as a rule, active = well fitted curve in the direction sought with a large enough effect in the repeat runs; inconclusive = weak or mixed curves; inactive = no such curve, though single readings can be large; an effect the other way counts as inactive or inconclusive.
# Assays:
# [1] = qHTS assay for small molecule agonists of the p53 signaling pathway (AID 651631; calls by dose curve; also: nearly all actives have a fitted effect of over 15% in size)
# Outline: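 p53RE-bla HCT-116 cells; compounds 16 h, 37 °C; LiveBLAzer B/G FRET substrate 2 h RT; fluorescence intensity read-out, qHTS format.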
# [2] = qHTS assay for small molecule agonists of the p53 signaling pathway - cell viability (AID 651633; calls by dose curve;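 also: p53RE-bla HCT reporter cells with a stable beta-lactamase p53 reporter; series mostly up to about 83 µM; nearly all actives have a fitted effect of over 30% in size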)
# Outline: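 p53RE-bla cells, seeded at 4,000 per well and rested 5 h at 37 C/5% CO2, received compounds in DMSO for 16 h at 37 C. CellTiter-Glo was then added, and luminescence was read after 30 min at room temperature to gauge cytotoxicity.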
# [3] = qHTS assay for small molecules that induce genotoxicity in human embryonic kidney cells expressing luciferase-tagged ATAD5 - cell viability (AID 651634; calls by dose curve; also: nearly all actives have a fitted effect of over 25% in size)
# Outline: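 Live-cell protease activity (CellTiter-Fluor, fluorescence) indicates viability. HEK293T cells with luciferase-tagged ATAD5; 15.5 hr compound treatment at 37C.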
# [4] = qHTS assay for small molecule disruptors of the mitochondrial membrane potential - cell viability (AID 720634; calls by dose curve;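 also: human HepG2 liver cancer cells; series mostly up to about 83 µM; nearly all actives have a fitted effect of over 20% in size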)
# Outline: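 Human hepatoma HepG2 cells were treated for 1 hr with test chemicals, then given m-MPI dye and CellTiter-Glo. Cell viability reflects luminescence proportional to cellular ATP.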
# [5] = qHTS assay to test for compound auto fluorescence at 590 nm (red) in HepG2 cells (AID 720674)
# Outline: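 Rose Bengal sodium served as the red fluorophore standard. HepG2 monolayers (overnight attachment, MEM with 10% FBS) were exposed to test compounds for 1 hr at 37 C and read at Ex 540/Em 590 nm.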
# [6] = qHTS assay to test for compound auto fluorescence at 535 nm (green) in HepG2 cells (AID 720675)
# [7] = qHTS assay to test for compound auto fluorescence at 460 nm (blue) in HEK293 cells (AID 720678)
# Outline: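 After cell attachment (4-5 hr, 37C), compounds were pinned onto HEK293 monolayers in 10% dialyzed FBS medium. The blue channel (405/460 nm) was read following overnight culture. Equivalency was calculated against triamterene.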
# [8] = qHTS assay to test for compound auto fluorescence at 590 nm (red) in HEK293 cells (AID 720679)
# Outline: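 Plates of HEK293 cells (10% dialyzed FBS) are treated with 23 nL compound or DMSO vehicle after a 4-5 hr attachment period, incubated overnight at 37C, and read for red fluorescence at 540/590nm.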
# [9] = qHTS assay to test for compound auto fluorescence at 535 nm (green) in HEK293 cells (AID 720680)
# [10] = qHTS assay to test for compound auto fluorescence at 460 nm (blue) in HEK293 cell free culture (AID 720681)
# Outline: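 Test compounds were pinned into cell-free culture medium (DMEM with 10% FBS) and fluorescence was read directly at Ex/Em 405/460 nm. Signals were expressed as fluorescence equivalents of triamterene, with DMSO vehicle as control.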
# [11] = qHTS assay to test for compound auto fluorescence at 535 nm (green) in HEK293 cell free culture (AID 720682)
# Outline: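 Cell-free medium (DMEM, 10% FBS) receives compound or DMSO by pintool. Plate read directly at Ex 485/Em 535 nm. Signal converted to fluorescein equivalency.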
# [12] = qHTS assay to test for compound auto fluorescence at 590 nm (red) in HEK293 cell free culture (AID 720683)
# Outline: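 Tox21 10K library compounds were pinned into cell-free DMEM with 10% FBS and fluorescence was read at excitation 540 nm. Activity is expressed as Rose Bengal sodium equivalency.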
# [13] = qHTS assay to test for compound auto fluorescence at 590 nm (red) in HepG2 cell free culture (AID 720684)
# Outline: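 Red fluorescence (540 nm excitation, 590 nm emission) was measured after compound transfer into cell-free MEM supplemented with 10% FBS. Values are equivalencies against Rose Bengal sodium.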
# [14] = qHTS assay to test for compound auto fluorescence at 460 nm (blue) in HepG2 cell free culture (AID 720685)
# Outline: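 Compound (23 nL) or DMSO pinned into cell-free MEM with 10% FBS; blue fluorescence read at 405/460 nm excitation/emission, expressed as auto-fluorescence equivalency to triamterene.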
# [15] = qHTS assay to test for compound auto fluorescence at 535 nm (green) in HepG2 cell free culture (AID 720686)
# [16] = qHTS assay to test for compound auto fluorescence at 460 nm (blue) in HepG2 cells (AID 720687)
# Outline: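 Cells (2,000/well in MEM with 10% FBS) attached overnight at 37 C, then were exposed to compound or DMSO for 1 hr at 37 C, 5% CO2. Fluorescence read at Ex/Em 405/460 nm, expressed as triamterene-equivalent signal.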
# [17] = molecular target: Glucocorticoid receptor (Homo sapiens) (UniProt P04150); assay: qHTS assay to identify small molecule agonists of the glucocorticoid receptor (GR) signaling pathway (AID 720691; active = well fitted activation curve with a large enough effect in the signal ratio in the repeat runs, not every such curve was filed as active; the % refers to the signal ratio; also: potency is read from the fitted curve at half-maximal effect)
# Sequence of Glucocorticoid receptor (Homo sapiens) (P04150 whole entry, looked up): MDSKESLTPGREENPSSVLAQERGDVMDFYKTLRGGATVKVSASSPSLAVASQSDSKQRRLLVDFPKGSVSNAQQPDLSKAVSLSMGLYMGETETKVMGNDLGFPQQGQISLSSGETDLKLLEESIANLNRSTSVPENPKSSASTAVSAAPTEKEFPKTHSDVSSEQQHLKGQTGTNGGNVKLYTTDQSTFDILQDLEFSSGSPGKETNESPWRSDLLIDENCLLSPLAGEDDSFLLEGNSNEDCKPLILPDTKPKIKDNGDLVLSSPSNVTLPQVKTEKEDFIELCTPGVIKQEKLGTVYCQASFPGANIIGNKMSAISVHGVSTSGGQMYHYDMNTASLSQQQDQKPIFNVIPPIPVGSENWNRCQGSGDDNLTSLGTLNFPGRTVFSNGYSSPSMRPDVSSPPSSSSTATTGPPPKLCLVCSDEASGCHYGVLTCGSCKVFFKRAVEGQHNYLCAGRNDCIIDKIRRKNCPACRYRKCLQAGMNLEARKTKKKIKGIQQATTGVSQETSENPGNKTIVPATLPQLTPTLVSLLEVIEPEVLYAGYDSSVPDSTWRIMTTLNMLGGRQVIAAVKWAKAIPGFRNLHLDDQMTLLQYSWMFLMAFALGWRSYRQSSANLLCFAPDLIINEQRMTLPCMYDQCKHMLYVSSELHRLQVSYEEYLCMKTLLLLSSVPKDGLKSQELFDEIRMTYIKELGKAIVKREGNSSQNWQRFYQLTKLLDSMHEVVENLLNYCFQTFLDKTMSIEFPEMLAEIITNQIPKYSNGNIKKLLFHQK
# Outline: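 Beta-lactamase reporter activity, read as fluorescence intensity, was measured in GR-bla HeLa cells exposed to compounds for 18 h at 37 C and then loaded with LiveBLAzer B/G FRET substrate for 2 h at room temperature.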
# [18] = molecular target: Glucocorticoid receptor (Homo sapiens) (UniProt P04150); assay: qHTS assay to identify small molecule antagonists of the glucocorticoid receptor (GR) signaling pathway (AID 720692; active = well fitted inhibition curve with a large enough effect in the signal ratio in the repeat runs, not every such curve was filed as active; the % refers to the signal ratio)
# Outline: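 Fluorescence from cleaved LiveBLAzer B/G FRET substrate reports GRE-driven beta-lactamase in HeLa cells; compounds are tested against 5 nM dexamethasone (final) over 18 h at 37 C, substrate incubation 2 h at room temperature.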
# [19] = qHTS assay for small molecules that induce genotoxicity in human embryonic kidney cells expressing luciferase-tagged ATAD5 (AID 651632); also: nearly all actives have a fitted effect of over 15% in size
# Outline: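 Genotoxicity read-out via ATAD5-luciferase: HEK293T cells, 16 hr compound incubation at 37C, Amplite detection.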
# [20] = qHTS assay for small molecule disruptors of the mitochondrial membrane potential (AID 720635)
# Outline: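 HepG2 cells (2,000/well) attached overnight at 37C, then took compound for 1 hr at 37C, 5% CO2. Mito-MPS dye was added for 30 min; fluorescence was read at 490/535 nm (monomers) and 540/590 nm (aggregates).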
compound,measurement,setting,value
CC(C)(O)CCCC1=CCC(C=O)CC1 (stereo not drawn),Potency,[1],inactive
same,outcome,[2],inactive
same,outcome,[3],inactive
same,outcome,[4],inactive
same,outcome,[5],inactive
same,outcome,[6],inactive
same,outcome,[7],inactive
same,outcome,[8],inactive
same,outcome,[9],inactive
same,outcome,[10],inactive
same,outcome,[11],inactive
same,outcome,[12],inactive
same,outcome,[13],inactive
same,outcome,[14],inactive
same,outcome,[15],inactive
same,outcome,[16],inactive
same,Potency,[17],inactive
same,outcome,[18],inactive
CCCC(=O)C(CC)Sc1ccoc1C (stereo not drawn),Potency,[1],inactive
same,Potency,[19],inactive
same,outcome,[3],inactive
same,outcome,[4],inactive
same,Potency,[20],inactive
same,outcome,[5],inactive
same,outcome,[6],inactive
same,outcome,[7],inactive
same,outcome,[8],inactive
same,outcome,[9],inactive
same,outcome,[10],inactive
same,outcome,[11],inactive
same,outcome,[12],inactive
same,outcome,[13],inactive
same,outcome,[14],inactive
same,outcome,[15],inactive
same,outcome,[16],inactive
c1cc2ccc3ccc4ccc5cccc6c(c1)c2c3c4c56,activation,[19],2.87% [at 3.63 µM]
same,"activity change, negative = cytotoxicity",[2],10.5% [at 3.63 µM]
same,"activity, negative = cytotoxicity",[3],31.3% [at 3.63 µM]
same,"activity change, negative = cytotoxicity",[4],7.58% [at 3.63 µM]
same,"ratio activity, negative = MMP loss",[20],16.7% [at 3.63 µM]
same,"fluorescence, relative to Rose Bengal",[5],0.113% [at 3.72 µM]
same,"fluorescence, % of fluorescein control",[6],0.0742% [at 3.72 µM]
same,"fluorescence, % of triamterene",[7],1.23% [at 3.72 µM]
same,"fluorescence, % of fluorescent control",[8],0.132% [at 3.72 µM]
same,"fluorescence, % of fluorescein",[9],-0.0268% [at 3.72 µM]
same,"fluorescence, % of fluorescent control",[10],1.22% [at 3.72 µM]
same,activity change,[11],0.0204% [at 3.72 µM]
same,"fluorescence, % of fluorescent control",[12],-0.0354% [at 3.72 µM]
same,"fluorescence, % of Rose Bengal",[13],0.202% [at 3.72 µM]
same,"fluorescence, % of fluorescent control",[14],1.51% [at 3.72 µM]
same,"fluorescence, % of fluorescein control",[15],-0.0141% [at 3.72 µM]
same,"fluorescence, % of fluorescent control",[16],2.24% [at 3.72 µM]
same,Potency,[17],1950 nM (active)
same,"activity change, negative = inhibition",[18],4.22% [at 3.15 µM]
CCC(C)c1nccnc1OC (stereo not drawn),Potency,[19],inactive
same,outcome,[2],inactive
same,outcome,[3],inactive
same,outcome,[4],inactive
same,Potency,[20],inactive
same,outcome,[5],inactive
same,outcome,[6],inactive
same,outcome,[7],inactive
same,outcome,[8],inactive
same,outcome,[9],inactive
same,outcome,[11],inactive
same,outcome,[12],inactive
same,outcome,[13],inactive
same,outcome,[14],inactive
same,outcome,[15],inactive
same,outcome,[16],inactive
same,Potency,[17],inactive
same,outcome,[18],inactive
CCCC(=O)CC,Potency,[19],inactive
same,outcome,[2],inactive
same,outcome,[3],inactive
same,outcome,[4],inactive
same,Potency,[20],inactive
same,outcome,[5],inactive
same,outcome,[6],inactive
same,outcome,[7],inactive
same,outcome,[8],inactive
same,outcome,[9],inactive
same,outcome,[10],inactive
same,outcome,[11],inactive
same,outcome,[12],inactive
same,outcome,[13],inactive
same,outcome,[14],inactive
same,outcome,[15],inactive
same,outcome,[16],inactive
CC(=O)OC/C=C(/C)CCC=C(C)C,Potency,[19],inactive
same,outcome,[2],inactive
same,outcome,[3],inactive
same,outcome,[4],inactive
same,Potency,[20],inactive
same,outcome,[5],inactive
same,outcome,[6],inactive
same,outcome,[7],inactive
same,outcome,[8],inactive
same,outcome,[9],inactive
same,outcome,[11],inactive
same,outcome,[12],inactive
same,outcome,[13],inactive
same,outcome,[14],inactive
same,outcome,[15],inactive
same,outcome,[16],inactive
same,Potency,[17],inactive
same,outcome,[18],inactive
CCOC(=O)[C@H](CCc1ccccc1)N[C@H]1CS[C@H](c2cccs2)CN(CC(=O)O)C1=O,Potency,[19],inactive
same,outcome,[2],inactive
same,outcome,[3],inactive
same,outcome,[4],inactive
same,Potency,[20],inactive
same,outcome,[5],inactive
same,outcome,[6],inactive
same,outcome,[7],inactive
same,outcome,[8],inactive
same,outcome,[9],inactive
same,outcome,[10],inactive
same,outcome,[11],inactive
same,outcome,[12],inactive
same,outcome,[13],inactive
same,outcome,[14],inactive
same,outcome,[15],inactive
same,outcome,[16],inactive
same,Potency,[17],inactive
same,outcome,[18],inactive
CC(C)(C)c1ccc(N)cc1,Potency,[19],inactive
same,outcome,[2],inactive
same,outcome,[3],inactive
same,outcome,[4],inactive
same,Potency,[20],inactive
same,outcome,[5],inactive
same,outcome,[6],inactive
same,outcome,[7],inactive
same,outcome,[8],inactive
same,outcome,[9],inactive
same,outcome,[10],inactive
same,outcome,[11],inactive
same,outcome,[12],inactive
same,outcome,[13],inactive
same,outcome,[14],inactive
same,outcome,[15],inactive
same,outcome,[16],inactive
same,Potency,[17],inactive
CCCCCCCCCCCC(C)=O,Potency,[19],inactive
same,outcome,[2],inactive
same,outcome,[3],inactive
same,outcome,[4],inactive
same,Potency,[20],inactive
same,outcome,[5],inactive
same,outcome,[6],inactive
same,outcome,[7],inactive
same,outcome,[8],inactive
same,outcome,[9],inactive
same,outcome,[10],inactive
same,outcome,[11],inactive
same,outcome,[12],inactive
same,outcome,[13],inactive
same,outcome,[14],inactive
same,outcome,[15],inactive
same,outcome,[16],inactive
same,Potency,[17],inactive
same,outcome,[18],inactive
